This is an account of results in ChEMBL document CHEMBL3433997, “St. Jude Leishmania screening dataset” (2016).

SMILES strings stand for the structures.

For the assay, the target named is Glucose transporter (Leishmania mexicana) (UniProt O61059). Nature of the assay: ST_JUDE_LEISH: Cytotoxicity at 2uM final concentration against transgenic Leishmania Mexicana promastigotes LmGT2 that are glucose transport deficient and complemented with the L. Mexicana glucose transporter 2. Activity is measured by DNA content using SYBR green in vitro. The format is functional.
Turning to `CCCCCCN1CCC(NCc2ccc(OCCN3CCCC3)cc2)CC1`, the inhibition is -0.15%. The value for `COc1ccc2nccc([C@@H](O)CN3CCC(NCCOc4cc(C(F)(F)F)ccc4F)CC3)c2c1` was 14.4%; that for `CN1CCCC(CN2CCN(Cc3ccc(-c4ccc(-c5nc6ccccc6[nH]5)s4)cc3)CC2)C1` (stereo not given) was 9.58%; that for `COc1ccc2nccc([C@@H](O)CN3CCC(NC(=O)c4cccc(-c5cc(C)no5)c4)CC3)c2c1` was 0.08%. The value for `CC(C)(C)c1ccc(CNC(=O)c2ccc(-c3nc4ccc(Cl)cc4[nH]3)cc2)cc1` was 1.63%. Regarding `COc1ccc2nc(N)nc(C)c2c1`, the inhibition amounted to 2.78%. The value for `COc1ccc(CCNc2nc(NCc3ccccc3)c3cc(OC)c(OC)cc3n2)cc1OC` was 0.26%; that for `Cc1nn(C2CCS(=O)(=O)C2)c(C)c1C1Nc2ccccc2C(=O)N1Cc1ccc2c(c1)OCO2` (stereo not given) was -1.17%; that for `CC1(C)CC2CC(C)(CN2C(=O)c2cc(C(C)(C)C)nn2Cc2ccccc2)C1` (stereo not given) was 5.94%. For `Cc1cc(C(=O)NC2CCN(Cc3ccccc3)CC2)ccc1-c1nc2cc(Cl)c(Cl)cc2[nH]1`, the inhibition is 3.05%.

As for `O=C(NCCCCN1CCC(c2nc3ccccc3s2)CC1)c1cc2ccccc2[nH]1`, the inhibition was -1.01%. For `Cc1cc(C(=O)NC2CCN(Cc3ccccc3)CC2)ccc1-c1nc2ccc(C(F)(F)F)cc2[nH]1`, the inhibition came out at 3.25%. As for `Cc1ccc(OCCCCONC(=O)c2ccccc2)cc1`, the figure is -0.14%; as for `O=c1c2ccccc2[nH]c2cc(Cl)ccc12`, 0.77%; as for `O=C(CSc1nc(-c2ccccc2Cl)ns1)Nc1cccc(F)c1`, 5.3%. As for `CCCCCNC(=N)N/N=C/c1c[nH]c2ccc(OC)cc12`, the figure is -0.13%; as for `Cc1cccc2nc(-c3ccc(-c4cccc(NC(=O)Cc5c[nH]cn5)c4)cc3)[nH]c12`, -1.21%. As for `O=C(NC1CCCCN(Cc2ccccc2O)C1)c1ccc(Cl)c(Cl)c1` (stereo not given), the figure is 3.76%; as for `O=C(NCCCNc1ccnc2cc(Cl)ccc12)c1ccccc1F`, 4.23%; as for `CC(=O)Nc1nc(C(=O)Nc2cccc(-c3cccc(-c4nc5cc(F)ccc5[nH]4)c3)c2)cs1`, 2.66%. In the case of `Cc1cc(Nc2ncc(C#N)c(Nc3ccccc3C(N)=O)n2)ccc1N1CCN(C)CC1`, the inhibition stood at 65.4%. Consider `CC(C)c1cc(Oc2c(I)cc(CCNCc3ccccc3)cc2I)ccc1O`, for which the inhibition worked out at 0.47%. The value for `COc1cc(NC(=O)c2nn(CCCN3CCC(N4CCCC4)CC3)cc2-c2ccc(Cl)c(Cl)c2)cc(OC)c1OC` was 1.96%; that for `Cc1cc(NC(=O)c2cccs2)ccc1OC1CCN(Cc2ccc(F)cc2)C1` (stereo not given) was 1.92%. In the case of `CCCCc1ccc2ncc(C(=O)OCC)c(O)c2c1`, the inhibition is -3.16%. The value for `COc1ccc(C=NN=c2cc(C)[nH]c3ccccc23)c(OC)c1` was 55.3%; that for `CCOc1ccc(C(C)NC(=O)c2cc(Cl)ccc2OC)cc1OCC` (stereo not given) was -2.78%; that for `CCNc1cc(C(=O)N[C@@H](Cc2ccccc2)[C@H](O)CNC2(C(C)C)CCC2)cc(N2CCCCS2(=O)=O)c1` was -2.45%. The value for `COc1ccc(-c2cc(C(=O)N3CCc4ccccc43)c3ccccc3n2)cc1OC` was -0.93%; that for `COC(=O)CC[C@H](NC(=O)[C@H](C)NC(=O)OC(C)(C)C)C(=O)OC` was 0.89%; that for `CNC(=O)c1cnc(Nc2ccc(OCC(O)CN(C)C)cc2)nc1Nc1cccc(OC(C)C)c1` (stereo not given) was 1.38%. The value for `OC(CNc1cccc(Cl)c1)Cn1c2ccc(Cl)cc2c2cc(Cl)ccc21` (stereo not given) was 2.34%; that for `Nc1nc(N)c2c(Sc3ccccc3)cccc2n1` was 2.7%. In the case of `CC[C@H](C)CNC(=O)c1cncc(-c2cccc(CN3CCC(N4CCCC4)CC3)c2)c1`, the inhibition was -0.34%. In the case of `COc1cccc(CN2CCC3(CC2)CN(C(=O)Nc2ccc(Cl)c(Cl)c2)C3)c1`, the inhibition is 3.35%.

On to `CCCc1cc(Cc2cnc(N)nc2N)cc(CCC)c1OCCCCC(=O)OC`, for which the inhibition is 0.33%.

For `CCCCCN1CCCC1CNS(=O)(=O)c1cccc(C(=O)Nc2cccc(C(F)(F)F)c2)c1` (stereo not given), the inhibition was 5.05%. The value for `COc1cccc(C(=O)NC(NC(=S)Nc2ccc(OC)cc2[N+](=O)[O-])C(Cl)(Cl)Cl)c1` (stereo not given) was -2.26%; that for `Cc1ccc(-n2c(Sc3ncnc4sccc34)nnc2N2CCCC2)cc1` was 1.41%; that for `CCC1CN2CCc3c([nH]c4ccccc34)C2CC1CC1=NCCc2c1[nH]c1ccccc21` (stereo not given) was 2.74%.

As a reminder, the inhibition is the change of the read-out against control, counted positive when it falls.
